# Results from paper PMC11006913.
# Changes are numbered by the printed parent chain.
# Legend:
# Test in all cases: PBM; 200 nM protein, PBS
# Conditions in all cases: dsDNA, one strand shown
# CRX [1] = target: CRX (Homo sapiens, UniProt O43186 26-111)
# CRX [2] = target: CRX (Homo sapiens, UniProt O43186 26-111, E42D)
# CRX [3] = target: CRX (Homo sapiens, UniProt O43186 26-111, R41L)
# HOXB6 = HOXB6 (Homo sapiens, UniProt P17509 132-218)
# NKX2-4 [4] = target: T1, NKX2-4 (Homo sapiens, UniProt Q9H2Z4 175-261, P217L)
# T1 sequence: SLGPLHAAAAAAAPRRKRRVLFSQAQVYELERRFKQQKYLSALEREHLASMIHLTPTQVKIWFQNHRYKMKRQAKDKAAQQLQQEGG
# HOXB9 [5] = target: HOXB9 (Homo sapiens, UniProt P17482 171-250, T197M)
# NKX2-4 [6] = target: T2, NKX2-4 (Homo sapiens, UniProt Q9H2Z4 175-261, T231S)
# T2 sequence: T1 sequence with L43P, T57S
# NKX2-4 [7] = target: T3, NKX2-4 (Homo sapiens, UniProt Q9H2Z4 175-261)
# T3 sequence: T1 sequence with L43P
# HOXB9 [8] = target: HOXB9 (Homo sapiens, UniProt P17482 171-250)
# NKX2-4 [9] = target: T4, NKX2-4 (Homo sapiens, UniProt Q9H2Z4 175-261, R246Q)
# T4 sequence: T1 sequence with L43P, R72Q
# HOXB9 [10] = target: HOXB9 (Homo sapiens, UniProt P17482 171-250, R186Q)
# NKX2-5 = NKX2-5 (Homo sapiens, UniProt P52952 125-210)
# VENTX [11] = target: T5, VENTX (Homo sapiens, UniProt O95231 78-163, R121Q)
# T5 sequence: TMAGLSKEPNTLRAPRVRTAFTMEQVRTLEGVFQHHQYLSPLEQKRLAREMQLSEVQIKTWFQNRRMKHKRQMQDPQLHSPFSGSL
# VENTX [12] = target: T6, VENTX (Homo sapiens, UniProt O95231 78-163)
# T6 sequence: T5 sequence with Q44R
# VENTX [13] = target: T7, VENTX (Homo sapiens, UniProt O95231 78-163, Y115F)
# T7 sequence: T5 sequence with Y38F, Q44R
# PITX2 = PITX2 (Homo sapiens, UniProt Q99697 72-157)
# CRX (Homo sapiens, UniProt O43186 26-111, R41L), sequence (O43186 26-111 R41L): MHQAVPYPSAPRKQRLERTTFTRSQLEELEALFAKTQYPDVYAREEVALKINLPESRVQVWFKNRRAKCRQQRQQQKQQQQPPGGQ
# CRX (Homo sapiens, UniProt O43186 26-111, E42D), sequence (O43186 26-111 E42D): as the sequence (O43186 26-111 R41L) above, with L16R, E17D counted along it
# CRX (Homo sapiens, UniProt O43186 26-111), sequence (O43186 26-111): as the sequence (O43186 26-111 R41L) above, with L16R counted along it
# HOXB9 (Homo sapiens, UniProt P17482 171-250, R186Q), sequence (P17482 171-250 R186Q): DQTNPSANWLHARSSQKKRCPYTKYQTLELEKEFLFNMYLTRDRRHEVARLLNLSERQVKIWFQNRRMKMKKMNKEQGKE
# HOXB9 (Homo sapiens, UniProt P17482 171-250, T197M), sequence (P17482 171-250 T197M): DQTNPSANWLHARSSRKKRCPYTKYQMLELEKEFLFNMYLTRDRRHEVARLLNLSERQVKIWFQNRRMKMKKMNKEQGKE
# HOXB9 (Homo sapiens, UniProt P17482 171-250), sequence (P17482 171-250): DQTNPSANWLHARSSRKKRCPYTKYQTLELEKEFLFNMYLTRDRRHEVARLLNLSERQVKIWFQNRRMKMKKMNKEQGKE
# HOXB6, sequence (P17509 132-218): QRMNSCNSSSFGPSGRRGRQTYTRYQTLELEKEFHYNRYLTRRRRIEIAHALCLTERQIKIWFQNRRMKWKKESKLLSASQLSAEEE
# NKX2-5, sequence (P52952 125-210): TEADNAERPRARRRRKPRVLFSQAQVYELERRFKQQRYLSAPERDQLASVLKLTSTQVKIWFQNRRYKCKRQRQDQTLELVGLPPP
sequence,measurement,setting,value
GGTTGCCA,binding signal,CRX [1],"8.28 upbm affinity estimate (log intensity, higher = more binding, comparable within an allelic series)"
same,binding signal,CRX [2],"8.39 upbm affinity estimate (log intensity, higher = more binding, comparable within an allelic series)"
same,binding signal,CRX [3],"8.41 upbm affinity estimate (log intensity, higher = more binding, comparable within an allelic series)"
CCGATCAG,binding signal,CRX [1],"9.74 upbm affinity estimate (log intensity, higher = more binding, comparable within an allelic series)"
same,binding signal,CRX [2],"9.63 upbm affinity estimate (log intensity, higher = more binding, comparable within an allelic series)"
same,binding signal,CRX [3],"9.48 upbm affinity estimate (log intensity, higher = more binding, comparable within an allelic series)"
CGAGTGCG,binding signal,CRX [1],"8.19 upbm affinity estimate (log intensity, higher = more binding, comparable within an allelic series)"
same,binding signal,CRX [2],"8.15 upbm affinity estimate (log intensity, higher = more binding, comparable within an allelic series)"
same,binding signal,CRX [3],"8.17 upbm affinity estimate (log intensity, higher = more binding, comparable within an allelic series)"
ATAATATC,binding signal,CRX [1],"11.2 upbm affinity estimate (log intensity, higher = more binding, comparable within an allelic series)"
same,binding signal,CRX [2],"10.9 upbm affinity estimate (log intensity, higher = more binding, comparable within an allelic series)"
same,binding signal,CRX [3],"10.8 upbm affinity estimate (log intensity, higher = more binding, comparable within an allelic series)"
same,binding signal,HOXB6,"10.8 upbm affinity estimate (log intensity, higher = more binding, comparable within an allelic series)"
AAGTAATA,binding signal,CRX [1],"10.4 upbm affinity estimate (log intensity, higher = more binding, comparable within an allelic series)"
same,binding signal,CRX [2],"10.3 upbm affinity estimate (log intensity, higher = more binding, comparable within an allelic series)"
same,binding signal,CRX [3],"10.1 upbm affinity estimate (log intensity, higher = more binding, comparable within an allelic series)"
GCAACCGC,binding signal,CRX [1],"8.47 upbm affinity estimate (log intensity, higher = more binding, comparable within an allelic series)"
same,binding signal,CRX [2],"8.38 upbm affinity estimate (log intensity, higher = more binding, comparable within an allelic series)"
same,binding signal,CRX [3],"8.34 upbm affinity estimate (log intensity, higher = more binding, comparable within an allelic series)"
AGAGGGCC,binding signal,NKX2-4 [4],"11.7 upbm affinity estimate (log intensity, higher = more binding, comparable within an allelic series)"
same,binding signal,HOXB9 [5],"8.51 upbm affinity estimate (log intensity, higher = more binding, comparable within an allelic series)"
same,binding signal,NKX2-4 [6],"12 upbm affinity estimate (log intensity, higher = more binding, comparable within an allelic series)"
same,binding signal,NKX2-4 [7],"11.7 upbm affinity estimate (log intensity, higher = more binding, comparable within an allelic series)"
same,binding signal,HOXB9 [8],"8.69 upbm affinity estimate (log intensity, higher = more binding, comparable within an allelic series)"
same,binding signal,NKX2-4 [9],"11.9 upbm affinity estimate (log intensity, higher = more binding, comparable within an allelic series)"
same,binding signal,HOXB9 [10],"8.57 upbm affinity estimate (log intensity, higher = more binding, comparable within an allelic series)"
GGTGCTTA,binding signal,CRX [1],"11 upbm affinity estimate (log intensity, higher = more binding, comparable within an allelic series)"
same,binding signal,CRX [2],"10.9 upbm affinity estimate (log intensity, higher = more binding, comparable within an allelic series)"
same,binding signal,CRX [3],"10.4 upbm affinity estimate (log intensity, higher = more binding, comparable within an allelic series)"
same,binding signal,NKX2-5,"10.4 upbm affinity estimate (log intensity, higher = more binding, comparable within an allelic series)"
CACCGCGG,binding signal,NKX2-4 [4],"9.48 upbm affinity estimate (log intensity, higher = more binding, comparable within an allelic series)"
same,binding signal,VENTX [11],"8.21 upbm affinity estimate (log intensity, higher = more binding, comparable within an allelic series)"
same,binding signal,HOXB9 [5],"8.56 upbm affinity estimate (log intensity, higher = more binding, comparable within an allelic series)"
same,binding signal,VENTX [12],"8.03 upbm affinity estimate (log intensity, higher = more binding, comparable within an allelic series)"
same,binding signal,NKX2-4 [6],"9.5 upbm affinity estimate (log intensity, higher = more binding, comparable within an allelic series)"
same,binding signal,VENTX [13],"8.12 upbm affinity estimate (log intensity, higher = more binding, comparable within an allelic series)"
same,binding signal,NKX2-4 [7],"9.48 upbm affinity estimate (log intensity, higher = more binding, comparable within an allelic series)"
same,binding signal,HOXB9 [8],"8.55 upbm affinity estimate (log intensity, higher = more binding, comparable within an allelic series)"
same,binding signal,NKX2-4 [9],"9.54 upbm affinity estimate (log intensity, higher = more binding, comparable within an allelic series)"
same,binding signal,HOXB9 [10],"8.55 upbm affinity estimate (log intensity, higher = more binding, comparable within an allelic series)"
ACGTCTCG,binding signal,CRX [1],"8 upbm affinity estimate (log intensity, higher = more binding, comparable within an allelic series)"
same,binding signal,CRX [2],"8.27 upbm affinity estimate (log intensity, higher = more binding, comparable within an allelic series)"
same,binding signal,CRX [3],"8.17 upbm affinity estimate (log intensity, higher = more binding, comparable within an allelic series)"
CTTAAGCC,binding signal,CRX [1],"12.7 upbm affinity estimate (log intensity, higher = more binding, comparable within an allelic series)"
same,binding signal,CRX [3],"11.9 upbm affinity estimate (log intensity, higher = more binding, comparable within an allelic series)"
CCGGTCGA,binding signal,CRX [1],"8.51 upbm affinity estimate (log intensity, higher = more binding, comparable within an allelic series)"
same,binding signal,CRX [2],"8.46 upbm affinity estimate (log intensity, higher = more binding, comparable within an allelic series)"
same,binding signal,CRX [3],"8.45 upbm affinity estimate (log intensity, higher = more binding, comparable within an allelic series)"
AGATTAGG,binding signal,CRX [1],"12.7 upbm affinity estimate (log intensity, higher = more binding, comparable within an allelic series)"
same,binding signal,PITX2,"12.3 upbm affinity estimate (log intensity, higher = more binding, comparable within an allelic series)"
same,binding signal,CRX [3],"12.2 upbm affinity estimate (log intensity, higher = more binding, comparable within an allelic series)"
CGCTAATC,binding signal,CRX [1],"12.8 upbm affinity estimate (log intensity, higher = more binding, comparable within an allelic series)"
same,binding signal,PITX2,"12.2 upbm affinity estimate (log intensity, higher = more binding, comparable within an allelic series)"
same,binding signal,CRX [3],"12.3 upbm affinity estimate (log intensity, higher = more binding, comparable within an allelic series)"
AATCCAAC,binding signal,CRX [1],"10.9 upbm affinity estimate (log intensity, higher = more binding, comparable within an allelic series)"
same,binding signal,CRX [2],"10.8 upbm affinity estimate (log intensity, higher = more binding, comparable within an allelic series)"
same,binding signal,CRX [3],"10.7 upbm affinity estimate (log intensity, higher = more binding, comparable within an allelic series)"
GATAAACC,binding signal,CRX [1],"11.4 upbm affinity estimate (log intensity, higher = more binding, comparable within an allelic series)"
same,binding signal,CRX [2],"11.1 upbm affinity estimate (log intensity, higher = more binding, comparable within an allelic series)"
same,binding signal,CRX [3],"10.9 upbm affinity estimate (log intensity, higher = more binding, comparable within an allelic series)"
AGATTAAC,binding signal,CRX [1],"12.9 upbm affinity estimate (log intensity, higher = more binding, comparable within an allelic series)"
same,binding signal,PITX2,"12.7 upbm affinity estimate (log intensity, higher = more binding, comparable within an allelic series)"
same,binding signal,CRX [3],"12.6 upbm affinity estimate (log intensity, higher = more binding, comparable within an allelic series)"
AAGATTAT,binding signal,CRX [1],"12.9 upbm affinity estimate (log intensity, higher = more binding, comparable within an allelic series)"
same,binding signal,CRX [2],"12.8 upbm affinity estimate (log intensity, higher = more binding, comparable within an allelic series)"
same,binding signal,CRX [3],"12.8 upbm affinity estimate (log intensity, higher = more binding, comparable within an allelic series)"
CCTGGTGC,binding signal,CRX [1],"8.29 upbm affinity estimate (log intensity, higher = more binding, comparable within an allelic series)"
same,binding signal,CRX [2],"8.25 upbm affinity estimate (log intensity, higher = more binding, comparable within an allelic series)"
same,binding signal,CRX [3],"8.32 upbm affinity estimate (log intensity, higher = more binding, comparable within an allelic series)"
GACGCTAC,binding signal,CRX [1],"8.4 upbm affinity estimate (log intensity, higher = more binding, comparable within an allelic series)"
same,binding signal,CRX [2],"8.38 upbm affinity estimate (log intensity, higher = more binding, comparable within an allelic series)"
same,binding signal,CRX [3],"8.27 upbm affinity estimate (log intensity, higher = more binding, comparable within an allelic series)"
